# From PubChem BioAssay (NCI)
# The panel holds about 83,000 compounds, 20% with a hit somewhere; the sample as a whole holds those more often.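 Results are percent growth after 48 hours of single-concentration exposure. 100 means growth as in untreated cells, lower positive values show inhibition; negative values down to -100 show cell death.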 Values without a mark were called inactive. Activity calls are given as the source filed them.
# Tested on: NCI/ADR-RES ovarian
# Assay: NCI-60 one-dose screen, 48 h (100 = growth as untreated, 0 = no growth, -100 = all killed)
# Conditions: 10 µM unless noted
# Experimental: Growth inhibition of the NCI/ADR-RES human […] tumor cell line is measured as a screen for anti-cancer activity. Cells are grown in 96 well plates and exposed to the test compound for 48 hours. Compounds are tested at a single concentration, which is 10^-5 M for most compounds. The reported endpoint is percent growth (GI% or GIPRCNT), where numbers from 0 - 100% represent growth inhibition, and numbers from -100% - 0 represent cell death. For example, a value of 40 represents 60% growth inhibition. A value of 0 means no net growth occurred over the course of the experiment. A value of -40 indicates 40% of cells at the beginning of the experiment died by the end of the experiment. A value of -100 means all cells are dead at the end of the experiment.
# NCI-60 Human Tumor Cell Lines Screen was performed using the standard one-dose NCI protocol, which is described in more detail at https://dtp.cancer.gov/discovery_development/nci-60/default.htm.
# Compounds with GIPRCNT values below 10 were considered active. Activity score was based on GIPRCNT using the following formula: […]
# Score is 0 for GIPRCNT values of 100 or above, 50 for GIPRCNT values of 0, and 100 for GIPRCNT values of -100.
row,SMILES,growth
1,CC12CC[C@@H]3[C@]4(C)COC(c5cn[nH]c5-c5ccc(Cl)cc5)O[C@@H]4CC[C@@]3(C)[C@@H]1CC(C1=CCOC1=O)O2 (stereo not given in full),42.5%
2,CC(=O)c1cc(C(=O)c2ccccc2)n2c1ccc1ccccc12,101%
3,COc1ccc2[nH]c(O)c(N=NC(=O)Cn3c(-c4ccccc4)nc4cc(C)ccc43)c2c1,-5.85% (active)
4,Cc1sc2c(c1C)C(c1ccc(Cl)cc1)=N[C@@H](CC(=O)NCCCCCNC(=O)COc1ccc(C3CCC(=O)NC3=O)cc1)c1nnc(C)n1-2 (stereo not given in full),97.3%
5,COc1cc(-c2cc(-c3cccc(OCC(=O)O)c3)[nH]c(=O)c2C#N)cc(OC)c1OC,104%
6,CC1(C)CC[C@]2(C(=O)Nc3ccccc3)CC[C@]3(C)C(=CCC4[C@@]5(C)C[C@@H](O)[C@H](O)[C@@](C)(CO)C5CC[C@]43C)C2C1 (stereo not given in full),61.4%
7,N#Cc1c(-c2cccc3ccccc23)cc(-c2cccc(OCC(=O)O)c2)[nH]c1=O,99%
8,Cn1cc(-c2nnc(N)nc2-c2c[nH]c3ccc(Br)cc23)c2cc(Br)cnc21,64.5%
9,Cc1nc(Nc2ccccn2)sc1C(=O)CC(SCC(=O)Nc1ccc(Cl)cc1)c1ccccc1F (stereo not given),-18% (active)
10,COc1cc2oc(-c3cccc(C(=O)Nc4ccc(Cl)cc4)c3)cc(=O)c2c(OCCNC(=O)[C@H](CCC(=O)OC(C)(C)C)NC(=O)OC(C)(C)C)c1OC,91.5%
11,NS(=O)(=O)c1ccc(N=Nc2c(O)n(CC(=O)Nc3ccccc3Cl)c3ccccc23)cc1,30.4%
12,CC(=O)Nc1ccc(-n2cnc3ccc(-c4ccc(O)cc4)cc32)cc1,84.4%
13,COc1cc(-c2ccc(/C=N/NC(=O)c3[nH]c4ccc(Br)cc4c3-c3ccccc3)s2)cc(OC)c1OC,71.7%
14,CC1(C)CC[C@]2(C(=O)O)CC[C@]3(C)C(=CCC4[C@@]5(C)C[C@@H](O)[C@@H]6OC(c7ccco7)OC[C@@]6(C)C5CC[C@]43C)C2C1 (stereo not given in full),35.6%
15,COc1ccc2c(c1)c(-c1cc(N)n3nc(-c4cn(C)c5ccccc45)cc3n1)cn2C,-17.1% (active)
16,Nc1n[nH]c2cccc(C#Cc3cccc(NC(=O)c4cccc(Cl)c4)c3)c12,25.6%
17,Cn1cc(-c2cc(N)n3nc(-c4c[nH]c5ccccc45)cc3n2)c2cccnc21,27.7%
18,CC1=C(C(=O)c2ccccc2)C(c2cccc3ccccc23)n2c(nc3ccccc32)N1 (stereo not given),43.3%
19,O=C1N/C(=N\c2nccs2)S/C1=C\C=C/c1ccccc1,37.4%
20,Cc1cccc(NC(=O)[C@]23CCC(C)(C)CC2C2=CCC4[C@@]5(C)C[C@@H](O)[C@H](O)[C@@](C)(CO)C5CC[C@@]4(C)[C@]2(C)CC3)c1 (stereo not given in full),7.61% (active)

row,SMILES,growth
1,C[C@H]1CN(C(=O)c2ccc3c(NNC(=O)c4ccncn4)nc4cc(F)c(F)cc4n23)CCN1,3.96% (active)
2,CCOC(=O)C(N=Nc1ccc(S(=O)(=O)N=C(N)N)cc1)C(C)=O (stereo not given),113%
3,O=C(c1ccc(OCCN2CCOCC2)cc1)C1[C@H](c2ccc(Cl)cc2)[C@@H](c2ccccc2)NC12C(=O)Nc1ccc(Br)cc12 (stereo not given in full),18.4%
4,COc1ccc(-c2nc3cc(C)ccc3n2CC(=O)N=Nc2c(O)[nH]c3ccc(Cl)cc23)cc1,-30.8% (active)
5,N/C(=N\c1nc2ccccc2s1)NC(=O)NCCCCCCO,24.3%
6,O=C(/C=C/c1cccc(OCc2ccccc2)c1)c1nc2ccccc2[nH]1,64.5%
7,Cc1cc(C)n(-c2ccc3nnc(-c4ccccc4)n3n2)n1,76.1%
8,CN1CCc2c(sc3ncnc(N/N=C/c4ccc(Cl)cc4Cl)c23)C1,8.35% (active)
9,CCOC(=O)/C=C/c1cccc2c1C(=O)NC(C)(c1cc3cc(Cl)ccc3oc1=O)N2 (stereo not given),22.7%
10,COc1ccc(NC(=O)Cn2c3c(sc2=O)[C@H]2[C@@H](O)[C@@H](O)[C@H](O)[C@@H]2CS3)cc1,107%
11,Cc1ccc([C@H]2C(C(=O)c3ccc(Cl)cc3)C3(N[C@@H]2c2ccccc2)C(=O)Nc2ccc(Br)cc23)cc1 (stereo not given in full),55.5%
12,N#Cc1c(-c2ccccc2Cl)cc(-c2ccc3ccccc3c2)[nH]c1=O,13.4%
13,COc1ccc(C(=O)/C=C/c2ccc(OCc3ccc(F)cc3)c(OC)c2)cc1OC,11%
14,COc1cc(C2CC(c3cc(OC)c(OC)c(OC)c3)=NN2C(C)=O)ccc1OCc1ccccc1 (stereo not given),38.4%
15,CC(=O)Oc1ccccc1C(=O)[Se]C(=NC1CCCCC1)NC1CCCCC1,-63.3% (active)
16,COc1ccc(-c2nc(SCC(C)C)nc(NCCc3c[nH]c4ccccc34)c2C#N)cc1,61.3%
17,CC(C)c1sc(NC(=O)c2cc(NC(=O)c3cc(NC(=O)c4cscn4)cn3C)cn2C)nc1C(=O)NCCCN(C)C,103%
18,COc1ccc2c(c1)C(=N/N=C(\C)c1ccc(OC)c(S(N)(=O)=O)c1)C(=O)N2,100%
19,COc1c(F)ccc(C(=O)Nc2ccc3nc(NC(=O)C4CCCN(S(=O)(=O)c5cccc(C(F)(F)F)c5)C4)sc3c2)c1F (stereo not given),84.3%
20,COc1ccc2c(c1)c(-c1cc3nc(-c4cn(C)c5ncccc45)cc(N)n3n1)cn2C,9.49% (active)
